TLR9-MyD88 block – blocks human TLR9 binding to MyD88; Q9NR96+Q99836; CHO BLA complementation TLR9-MyD88, CCF4 FRET ratio; inhibition, % at 4.98 µM; 0.21% of 340,000 active; AID 504734;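 active = inhibition above the mean over all tested compounds plus 3 SD, cut at about 21% in these data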;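 note: 0% = DMSO only wells and 100% = clavulanate BLA inhibitor control wells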
PRMT1 inh – inhibitors of human PRMT1; Q99873; recombinant PRMT1, activity-based probe fluorescence polarization; 1.3% of 370,000 active; inhibition, % at 2.79 µM;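 active = inhibition above about 21% made by adding two undisclosed values, limit read from the data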
TLR4-MyD88 BLA – inhibitors of human TLR4-MyD88 binding; HeLa CL3-4 TLR4/MyD88 BLA complementation, FRET ratio; inhibition, % at 8.4 µM; 0.18% of 200,000 active; in the data active = inhibition above about 25%;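 note: 0% = vehicle and 100% = reference inhibitor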
Granule exo inh – lytic granule exocytosis inhibition; TALL-104 LAMP-1 surface exposure, flow cytometry; cells stimulated with thapsigargin and PMA; 0.66% of 360,000 active; inhibition, % at 10 µM;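 active = inhibition above about 55%, limit read from the data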
ABHD5-PLIN5 inh – blocks binding of human ABHD5 to perilipin-5; Q00G26+Q8WTS1; Split G. princeps luciferase complementation, luminescence, 4 h; inhibition, % at 4 µM; 0.78% of 360,000 active; AID 602281;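 active = inhibition above the mean inhibition across every tested compound plus 3 SD, cut at about 22% in these data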;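 note: 0% = DMSO only wells and the 100% control is not disclosed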
NOD2-RIPK2 inh – blocks binding of human NOD2 to RIPK2. CHO BLA complementation NOD2-RIPK2, CCF4 ratio. inhibition, % at 4.98 µM. 0.38% of 360,000 active; in the data active = inhibition above about 21%;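 note: 0% = vehicle only and 100% = reference blocker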
ABHD5 PLIN5 conf – ABHD5-PLIN5 interaction inhibition, confirmed; inhibition, % at 4 µM; shares compounds with ABHD5-PLIN5 inh; 67% of 2,200 active; biochemical ABHD5-PLIN5 interaction, luminescence; in the data active = inhibition above about 23%;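 note: 0% = DMSO vehicle wells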
HNF4 split-luc – counter-screen for ABHD5-PLIN5 inhibitors: HNF4 split-luciferase; inhibition, % at 4 µM; 77% of 2,200 active; shares compounds with ABHD5-PLIN5 inh; HNF4 dimerization, luminescence, biochemical;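 active = mean inhibition across replicate wells exceeding the computed hit threshold, cut at about 13% in these data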;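 note: light from luciferase halves that rejoin when HNF4 fusion proteins dimerize; 0% = DMSO only wells and the 100% control is not given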
Starred values were filed as active, the others as inactive; · = no result shown; ! = not active in a repeat. A selection: hits, their analogues and other compounds. The true share with any hit is near 2.6%.

SMILES | TLR9-MyD88 block | PRMT1 inh | TLR4-MyD88 BLA | Granule exo inh | ABHD5-PLIN5 inh | NOD2-RIPK2 inh | ABHD5 PLIN5 conf | HNF4 split-luc
O=C(NCCN1CCOCC1)c1ccccc1Cl | 5 | -8 | · | 12 | 2 | 4 | · | ·
CCCCCc1cc(=O)oc2c(C(CCN(CC)CC)c3cc(OC)c(OC)c(OC)c3)c(OC)cc(OC)c12 (configuration not stated) | 9 | -5 | · | -8 | 27* | 13 | 16 | 2
Cc1c(Cl)cccc1NC(=O)CC(Cc1ccccc1)C(=O)O (configuration not stated) | -3 | -4 | · | 1 | -2 | -6 | · | ·
CCCc1ccc(C2C3=C(CC(C)(C)CC3=O)NC3=C2C(=O)c2ccccc23)cc1 (configuration not stated) | -12 | 19 | 0 | 2 | 42* | 1 | 66* | 75*
CCn1c(C)c(C)c2cc(C(=O)NCCc3ccco3)ccc21 | -5 | 10 | · | 4 | 30* | -8 | 10 | 16*
Cc1ccc(C(C)C)cc1OCC(=O)N1CCN(C(=O)c2ccco2)CC1 | 0 | -4 | · | -3 | 24* | -3 | 3 | -2
COc1cc(C(C2C(=O)CC(C)(C)CC2=O)C2C(=O)CC(C)(C)CC2=O)ccc1OC(C)=O | -3 | -4 | · | -3 | 25* | -5 | 37* | 33*
O=C(/C=C/c1cccs1)c1cc(Br)ccc1OC(=O)N1CCOCC1 | 0 | -4 | 2 | 17 | 25* | 1 | 57* | 40*
Cc1sc2ncn(CC(=O)NCc3ccco3)c(=O)c2c1-c1ccc(F)cc1 | -2 | 24* | 3 | -3 | 29* | 8 | 56* | 62*
COc1cccc(C(=O)/C=C/c2ccc(N3CCCCC3)c([N+](=O)[O-])c2)c1 | 0 | 1 | 4 | 0 | 29* | 3 | 87* | 73*
O=C(CCc1nc(-c2ccccc2F)no1)NCCc1ccccc1F | · | 0 | · | · | · | · | · | ·
O=C(/C=C/c1ccccc1)c1ccc2c(c1)OCCCCO2 | -3 | 3 | 24 | 0 | 24* | 7 | 53* | 43*
Cc1ccc(C(=O)/C=C/c2ccc(F)cc2)o1 | -6 | 0 | -11 | -4 | 42* | 4 | 62* | 47*
O=C(NC1CCCC1)c1ccc2nc(-c3ccco3)c(-c3ccco3)nc2c1 | 4 | · | 1 | -2 | 18 | -10 | · | ·
CCCCCCCCN1C(=O)[C@@H](CC(=O)NCCC(C)C)C[C@@]2(C(=O)OC)C1=C[C@H](C(C)C)O[C@@H]2C1CC1 | · | -2 | · | · | · | · | · | ·
COc1ccc(NC(=O)C2CCCN(CCCc3ccccc3)C2)cc1OCC(C)C (configuration not stated) | 5 | 1 | · | 49 | 39* | 13 | 22* | 15*
CC(CNC(=O)CN1C(=O)NC2(CCOc3ccccc32)C1=O)c1ccccc1 (configuration not stated) | -5 | 3 | · | 0 | 4 | -8 | · | ·
O=S1(=O)CC(N2CCN(CCO)CC2)CN1C1CCCCC1 (configuration not stated) | · | -3 | · | -1 | 0 | 8 | · | ·
O=C(NNc1c2ccccc2nc2ccccc12)c1ccccc1O | -3 | 4 | -7 | 108* | 26* | 1 | 25* | 18*
COc1ccccc1NC(=O)C(Sc1ccccc1)c1ccccc1 (configuration not stated) | -7 | 1 | -7 | -5 | -9 | -3 | · | ·
Cc1sc2nc(C)n(/N=C/N(C)C)c(=O)c2c1C | -5 | 0 | · | -4 | 0 | -5 | · | ·
Cc1ccc(C2C3=C(CC(C)(C)CC3=O)N=C3c4ccccc4C(=O)C32)cc1 (configuration not stated) | 2 | 14 | -7 | 28 | 28* | 4 | 58* | 69*
O=[N+]([O-])c1cccc(N=Cc2ccccc2)c1 | 3 | 0 | · | 6 | -4 | -7 | · | ·
CCN(CC)CCOCCOc1ccccc1F | 2 | 0 | 3 | 0 | 1 | -6 | · | ·
O=C(Nc1ccc(C(F)(F)F)cc1)OC1CCC12CCCCC2 (configuration not stated) | · | 1 | · | · | · | · | · | ·
SMILES | TLR9-MyD88 block | PRMT1 inh | TLR4-MyD88 BLA | Granule exo inh | ABHD5-PLIN5 inh | NOD2-RIPK2 inh | ABHD5 PLIN5 conf | HNF4 split-luc
CCCCC1Cc2[nH][nH]c(=O)c2C(c2ccc(Cl)cc2)O1 (configuration not stated) | · | -1 | · | 4 | 28* | 10 | 6 | 25*
COc1ccc(N2C(=O)C3CC(C)=C(C)CC3C2=O)c(OC)c1 (configuration not stated) | -4 | 3 | 3 | -2 | 0 | -4 | · | ·
COc1ccc(/C=C/C(=O)CC(O)(c2ccccc2)C(F)(F)F)cc1 (configuration not stated) | -2 | -1 | 14 | -4 | 41* | 8 | 72* | 53*
Nc1c(C(=O)NCc2ccco2)c2nc3ccccc3nc2n1CCc1ccccc1 | -19 | 8 | -11 | 16 | 13 | -21 | · | ·
Cc1oc(-c2ccc(Cl)cc2)cc1-c1nn2c(-c3ccoc3C)nnc2s1 | 0 | 13 | -2 | -1 | 24* | -17 | 13 | 17*
CC(C)/C=C1\CC/C(=C\c2cccnc2)C1=O | 4 | -1 | 14 | 3 | 39* | 0 | 75* | 58*
COC(=O)[C@]12C[C@H](CC(=O)NCCC(C)C)C(=O)N(CCC3=CCCCC3)C1=C[C@H](COCc1ccccc1)O[C@@H]2C | · | 4 | · | · | · | · | · | ·
CN(c1cccnc1)c1ccc(NC(=O)Cc2c[nH]c3ccccc23)cc1-c1ccc(C(C)(C)C)cc1 | · | -5 | · | · | · | · | · | ·
CSc1ccccc1NC(=O)CSCc1nc2sc(C)c(C)c2c(=O)[nH]1 | 5 | 7 | · | -2 | -7 | 13 | · | ·

Screens deposited in PubChem by several laboratories.
